Laboratory results from the supplement of paper PMC10849652.
Of roughly 7,900 targets only a part is listed; those with a hit were picked by preference. About 0.6% of all pairs of compound and target were hits.

Tests used:
Assay in all cases: log2 fold change, soluble protein after heating vs DMSO (PISA); higher = thermal stabilisation; K562 cells, 10 uM, 30 min; active = over 0.2 and 3.5 SD of the protein, either way, in both replicates (recomputed)
[1] = compound: C/C(=N\NC(=O)C1=CC(=CC=C1)S(=O)(=O)N2CCOCC2)/C3=C(C=CC(=C3)Cl)O
How it was run: (§1)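 K562 cells at 2×10^6 cells/mL were given 10 μM compound for 30 min. Aliquots then went through 3 min of heating across 48°C-58°C, were pooled, and were extracted in PBS with 0.5% NP-40 at 4°C, and the supernatant after 21,000xg for 90 min was quantified by TMTpro 16plex LC-MS/MS with channel sums equalised. Thermal stability relative to control samples, from duplicates, is given as log2 fold change.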

[2] = compound: C1=CC(=C(C=C1Cl)C2=NC3=NC=CN=C3C(=N2)NC4=CC=NC=C4)F
How it was run: as §1

[3] = compound: C1=CC2=C(C=CC(=C2)/C=C\3/C(=O)NC(=NCC4=CC=CS4)S3)N=C1
How it was run: as §1

[4] = compound: C1=CC=C(C=C1)C2=NC(=C(N2)C3=CC=NC=C3)C4=CC(=C(C=C4)Cl)O
How it was run: as §1

[5] = compound: C1=CC=C2C(=C1)C3=NNC4=CC=CC(=C43)C2=O
How it was run: as §1

[6] = compound: C1CCN(C1)C(=O)NC2=CC=CC(=C2)NC3=NC=C(C(=N3)NCCC4=CN=CN4)Br
How it was run: as §1

[7] = compound: C1CN(CCC1(CC2=CC=C(C=C2)Cl)N)C3=NC=NC4=C3C=CN4
How it was run: as §1

IRAK-1-4 Inhibitor I = compound: C1COCCN1CCN2C3=CC=CC=C3N=C2NC(=O)C4=CC(=CC=C4)[N+](=O)[O-] [IRAK-1-4 Inhibitor I]
How it was run: as §1

[8] = compound: CC(=O)c1cnc2ccc(-c3cc(Cl)c(O)c(Cl)c3)nc2c1N[C@H]1CC[C@H](CN(C)C)CC1
How it was run: as §1

ralimetinib = compound: CC(C)(C)Cn1c(N)nc2ccc(-c3[nH]c(C(C)(C)C)nc3-c3ccc(F)cc3)nc21 [ralimetinib]
How it was run: as §1

[9] = compound: CC(C)(O)CC(=O)NCCn1ccc2ncnc(Nc3ccc(Oc4cccc(C(F)(F)F)c4)c(Cl)c3)c21
How it was run: as §1

[10] = compound: CC(C)C[C@@H](C=O)NC(=O)[C@H](CC(C)C)NC(=O)[C@H](CC(C)C)NC(=O)OCc1ccccc1
How it was run: as §1

pinometostat = compound: CC(C)N(C[C@H]1O[C@@H](n2cnc3c(N)ncnc32)[C@H](O)[C@@H]1O)[C@H]1C[C@@H](CCc2nc3cc(C(C)(C)C)ccc3[nH]2)C1 [pinometostat]
How it was run: as §1

[11] = compound: CC1=C(C2=C(C=C1)C(=O)C3=CC=CC=C3N2CCCN)C
How it was run: as §1

erlotinib = compound: C#Cc1cccc(Nc2ncnc3cc(OCCOC)c(OCCOC)cc23)c1 [erlotinib]
How it was run: as §1

[12] = compound: C1=CC(=CC=C1C2=NC3=C(N2)C=C(C=C3)C(=O)N)OC4=CC=C(C=C4)Cl
How it was run: as §1

[13] = compound: CC(C)C1=C2N=C(C=C(N2N=C1)NCC3=CC=CC=C3)NCCCCCCN
How it was run: as §1

[14] = compound: CC1=C(C(CC(=O)N1)C2=CC=C(C=C2)C(F)(F)F)C(=O)NC3=C(C=C4C(=C3)C=NN4)F
How it was run: as §1

[15] = compound: C1=CC2=NC=CN=C2C=C1/C=C/3\C(=O)NC(=O)S3
How it was run: as §1

ibrutinib = compound: C=CC(=O)N1CCC[C@@H](n2nc(-c3ccc(Oc4ccccc4)cc3)c3c(N)ncnc32)C1 [ibrutinib]
How it was run: as §1

Measured: log2 fold change

MPHOSPH8 isoform 2 (UniProt Q99549)
inactive: [1] 0.033 | [2] 0.24 | [3] -0.044 | [4] -0.055 | [5] -0.086 | [6] -0.02 | [7] -0.065 | IRAK-1-4 Inhibitor I -0.149 | [8] 0.026 | ralimetinib 0.271 | [9] -0.06 | [10] 0.035 | pinometostat -0.027
active: [11] -0.84

NUDT6 (UniProt P53370)
Chain of UniProt P53370 (P53370 whole entry, looked up): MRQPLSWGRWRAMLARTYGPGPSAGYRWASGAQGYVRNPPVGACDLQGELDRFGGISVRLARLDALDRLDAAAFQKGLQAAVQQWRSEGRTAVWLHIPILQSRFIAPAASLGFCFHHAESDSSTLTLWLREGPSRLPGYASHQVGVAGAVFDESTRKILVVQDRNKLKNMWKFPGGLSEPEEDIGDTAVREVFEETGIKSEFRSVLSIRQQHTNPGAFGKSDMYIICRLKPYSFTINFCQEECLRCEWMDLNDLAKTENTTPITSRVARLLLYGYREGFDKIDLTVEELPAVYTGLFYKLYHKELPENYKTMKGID
inactive: erlotinib -0.022 | [2] 0.155 | [12] 0.103 | [4] -0.12 | [6] 0.121 | [7] 0.35 | IRAK-1-4 Inhibitor I -0.143 | ralimetinib 0.183 | [9] -0.106 | [13] -0.033 | [10] 0.035 | pinometostat 0.071 | [14] -0.161 | [11] 0.283

NPC1L1 (UniProt Q9UHC9)
Chain of UniProt Q9UHC9 (Q9UHC9 whole entry, looked up): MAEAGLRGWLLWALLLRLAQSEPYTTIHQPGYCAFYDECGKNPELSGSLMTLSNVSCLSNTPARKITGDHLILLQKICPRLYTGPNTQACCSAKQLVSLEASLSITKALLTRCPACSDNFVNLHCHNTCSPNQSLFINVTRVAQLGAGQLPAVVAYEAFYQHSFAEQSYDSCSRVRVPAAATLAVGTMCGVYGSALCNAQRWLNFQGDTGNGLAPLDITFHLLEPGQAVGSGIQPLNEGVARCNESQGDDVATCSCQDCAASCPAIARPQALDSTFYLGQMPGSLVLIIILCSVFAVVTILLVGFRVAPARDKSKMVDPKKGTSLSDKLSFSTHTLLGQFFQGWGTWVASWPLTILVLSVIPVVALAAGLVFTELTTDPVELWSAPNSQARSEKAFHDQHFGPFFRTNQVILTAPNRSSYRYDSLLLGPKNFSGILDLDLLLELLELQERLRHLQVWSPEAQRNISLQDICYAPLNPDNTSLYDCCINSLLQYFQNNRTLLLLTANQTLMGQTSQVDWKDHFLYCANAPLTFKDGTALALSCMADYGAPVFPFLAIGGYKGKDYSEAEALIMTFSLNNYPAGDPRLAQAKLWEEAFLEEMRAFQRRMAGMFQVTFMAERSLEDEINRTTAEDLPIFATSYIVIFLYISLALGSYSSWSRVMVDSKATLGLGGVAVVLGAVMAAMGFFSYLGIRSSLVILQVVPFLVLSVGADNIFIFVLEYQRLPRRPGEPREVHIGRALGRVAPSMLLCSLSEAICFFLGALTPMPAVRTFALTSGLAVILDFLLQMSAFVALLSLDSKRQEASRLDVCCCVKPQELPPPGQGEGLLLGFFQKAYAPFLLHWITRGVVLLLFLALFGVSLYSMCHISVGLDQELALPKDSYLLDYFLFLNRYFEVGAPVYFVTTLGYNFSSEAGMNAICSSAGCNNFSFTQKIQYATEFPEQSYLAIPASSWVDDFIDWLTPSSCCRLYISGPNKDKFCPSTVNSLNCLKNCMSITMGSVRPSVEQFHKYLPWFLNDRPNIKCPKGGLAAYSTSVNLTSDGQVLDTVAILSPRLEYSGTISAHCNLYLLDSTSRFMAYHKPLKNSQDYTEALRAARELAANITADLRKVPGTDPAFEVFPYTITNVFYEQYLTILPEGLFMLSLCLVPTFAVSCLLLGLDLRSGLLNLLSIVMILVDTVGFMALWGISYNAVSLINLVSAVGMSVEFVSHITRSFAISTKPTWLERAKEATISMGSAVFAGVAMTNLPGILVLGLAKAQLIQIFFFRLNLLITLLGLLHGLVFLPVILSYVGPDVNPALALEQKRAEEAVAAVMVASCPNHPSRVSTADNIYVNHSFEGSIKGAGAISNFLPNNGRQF
inactive: [1] 0.006 | [3] 0.073 | [15] 0.143 | [5] -0.02 | [6] 0 | [7] -0.033 | IRAK-1-4 Inhibitor I 0.014 | ibrutinib 0.047 | [8] -0.008 | pinometostat -0.136 | [14] -0.614 | [11] 0.085

NA, A0A2R8Y3M9
inactive: [1] -0.335 | [3] 0.355 | [15] 0.132 | [4] -0.072 | [5] -0.137 | IRAK-1-4 Inhibitor I 0.087 | ibrutinib 0.215 | [8] -0.207 | ralimetinib -0.08 | [10] 0.056 | pinometostat -0.001 | [14] 0.253

MON1A (UniProt Q86VX9)
inactive: erlotinib -0.119 | [2] 0.022 | [12] 0 | [15] -0.262 | [4] -0.017 | [6] 0 | [7] 0.135 | IRAK-1-4 Inhibitor I -0.005 | ibrutinib 0.231 | ralimetinib -0.213 | [9] -0.012 | [13] -0.151 | [10] 0.032 | pinometostat 0.002 | [14] 0.049 | [11] 0.129

NA, A0A1W2PSA9
inactive: [1] -0.065 | [3] -0.111 | [4] -0.008 | [5] -0.104 | [6] 0.101 | [7] -0.086 | [8] -0.13 | ralimetinib 0.004 | [10] 0.122 | [11] -0.27

MOB2 isoform 3 (UniProt Q70IA6)
inactive: erlotinib 0.029 | [2] -0.077 | [12] -0.001 | [15] 0.06 | [4] 0.025 | [6] 0.135 | [7] -0.22 | ibrutinib -0.061 | ralimetinib 0.039 | [9] -0.15 | [13] -0.01 | [10] -0.021 | [14] -0.037 | [11] 0.106

NUDT7 (UniProt P0C024)
Chain of UniProt P0C024 (P0C024 whole entry, looked up): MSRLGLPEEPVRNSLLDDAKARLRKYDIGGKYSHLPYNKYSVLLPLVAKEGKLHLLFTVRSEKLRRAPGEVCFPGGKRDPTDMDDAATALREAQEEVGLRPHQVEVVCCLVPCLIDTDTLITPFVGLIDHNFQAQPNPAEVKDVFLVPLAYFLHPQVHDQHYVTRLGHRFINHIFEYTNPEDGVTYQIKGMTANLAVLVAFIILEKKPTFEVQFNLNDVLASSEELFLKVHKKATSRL
inactive: erlotinib -0.246 | [2] -0.282 | [12] 0.148 | [15] -0.066 | [4] -0.118 | [6] 0.158 | [7] -0.024 | IRAK-1-4 Inhibitor I -0.02 | ibrutinib 0.205 | ralimetinib -0.52 | [9] -0.467 | [13] 0 | [10] 0.207 | pinometostat -0.231 | [14] 0.129 | [11] 0.039

NA, A0A494C071
inactive: [1] 0 | [2] 0.197 | [3] -0.005 | [15] 0.079 | [5] -0.018 | [6] 0.136 | [7] 0.114 | IRAK-1-4 Inhibitor I -0.011 | ibrutinib -0.1 | [8] -0.038 | [9] 0.03 | pinometostat -0.034 | [14] 0.013 | [11] -0.141

NKTR (UniProt P30414)
Chain of UniProt P30414 (P30414 whole entry, looked up): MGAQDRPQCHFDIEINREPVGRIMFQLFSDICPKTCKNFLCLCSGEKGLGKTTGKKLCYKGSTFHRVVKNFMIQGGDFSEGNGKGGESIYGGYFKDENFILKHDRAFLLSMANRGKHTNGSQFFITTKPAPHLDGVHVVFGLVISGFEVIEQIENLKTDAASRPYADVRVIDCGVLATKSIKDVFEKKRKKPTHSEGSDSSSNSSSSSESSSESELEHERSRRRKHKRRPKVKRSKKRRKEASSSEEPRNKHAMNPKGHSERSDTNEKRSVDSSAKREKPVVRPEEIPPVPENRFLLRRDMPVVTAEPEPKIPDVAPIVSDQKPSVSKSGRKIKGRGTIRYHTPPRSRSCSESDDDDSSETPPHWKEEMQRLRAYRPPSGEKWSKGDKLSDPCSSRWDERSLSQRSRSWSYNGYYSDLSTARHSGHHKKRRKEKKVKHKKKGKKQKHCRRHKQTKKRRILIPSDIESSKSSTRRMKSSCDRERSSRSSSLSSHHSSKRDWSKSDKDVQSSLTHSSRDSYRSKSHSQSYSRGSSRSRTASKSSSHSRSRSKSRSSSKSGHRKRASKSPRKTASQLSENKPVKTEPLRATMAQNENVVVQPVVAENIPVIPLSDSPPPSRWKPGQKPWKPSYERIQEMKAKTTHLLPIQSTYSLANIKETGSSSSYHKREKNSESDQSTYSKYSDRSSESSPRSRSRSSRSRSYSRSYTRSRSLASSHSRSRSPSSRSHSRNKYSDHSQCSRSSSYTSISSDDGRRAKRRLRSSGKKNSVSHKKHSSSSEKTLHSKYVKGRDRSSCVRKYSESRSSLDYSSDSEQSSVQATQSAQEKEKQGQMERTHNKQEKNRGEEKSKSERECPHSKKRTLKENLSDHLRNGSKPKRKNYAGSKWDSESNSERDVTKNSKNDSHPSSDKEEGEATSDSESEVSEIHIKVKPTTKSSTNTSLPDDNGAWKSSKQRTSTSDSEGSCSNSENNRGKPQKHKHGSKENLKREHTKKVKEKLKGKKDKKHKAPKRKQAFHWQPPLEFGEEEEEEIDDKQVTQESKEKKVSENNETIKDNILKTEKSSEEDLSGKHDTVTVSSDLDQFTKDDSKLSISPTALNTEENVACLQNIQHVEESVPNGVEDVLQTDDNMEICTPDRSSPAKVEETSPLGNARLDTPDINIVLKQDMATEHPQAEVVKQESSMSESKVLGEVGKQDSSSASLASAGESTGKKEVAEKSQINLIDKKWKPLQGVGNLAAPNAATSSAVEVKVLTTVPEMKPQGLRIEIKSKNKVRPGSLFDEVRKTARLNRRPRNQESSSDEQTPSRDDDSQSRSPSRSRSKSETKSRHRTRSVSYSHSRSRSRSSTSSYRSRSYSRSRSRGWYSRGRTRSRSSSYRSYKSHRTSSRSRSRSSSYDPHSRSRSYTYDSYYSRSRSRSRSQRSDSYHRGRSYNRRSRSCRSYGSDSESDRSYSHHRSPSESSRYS
inactive: erlotinib 0.597 | [12] 0.028 | [15] -0.149 | ibrutinib -0.191 | [13] 0.084

MYLK (UniProt Q15746)
inactive: erlotinib 0.25 | [12] -0.146 | [15] -0.005 | [4] 0.291 | [6] 0.008 | [7] -0.066 | IRAK-1-4 Inhibitor I -0.051 | ibrutinib -0.101 | ralimetinib 0.524 | [13] -0.207 | [10] -0.181 | pinometostat -0.051 | [14] -0.269 | [11] -0.136

NDUFA7 (UniProt M0R0N0)
inactive: erlotinib 0.101 | [12] -0.051 | [15] 0.015 | ibrutinib -0.109 | [13] -0.136

MRM2 (UniProt Q9UI43)
Chain of UniProt Q9UI43 (Q9UI43 whole entry, looked up): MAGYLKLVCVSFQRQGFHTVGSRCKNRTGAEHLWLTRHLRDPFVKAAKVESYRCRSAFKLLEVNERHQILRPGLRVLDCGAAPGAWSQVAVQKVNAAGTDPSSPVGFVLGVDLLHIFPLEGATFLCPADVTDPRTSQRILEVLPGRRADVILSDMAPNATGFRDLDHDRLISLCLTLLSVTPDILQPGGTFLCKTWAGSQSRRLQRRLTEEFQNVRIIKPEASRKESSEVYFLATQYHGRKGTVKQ
inactive: erlotinib 0.023 | [1] 0.182 | [12] 0.031 | [3] 0.185 | [5] 0.121 | [6] -0.017 | [7] -0.002 | [8] -0.119 | [13] -0.075 | [14] 0.057 | [11] 0.104

NPM3 (UniProt O75607)
Chain of UniProt O75607 (O75607 whole entry, looked up): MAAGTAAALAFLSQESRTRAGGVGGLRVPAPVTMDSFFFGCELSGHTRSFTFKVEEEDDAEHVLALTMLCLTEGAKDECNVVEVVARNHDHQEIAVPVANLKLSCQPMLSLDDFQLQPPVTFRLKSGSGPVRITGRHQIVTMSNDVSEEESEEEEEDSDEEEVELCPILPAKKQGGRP
inactive: erlotinib -0.083 | [1] -0.104 | [12] 0.02 | [3] -0.184 | [15] 0.04 | [4] -0.025 | [5] -0.022 | [6] -0.054 | [7] -0.087 | IRAK-1-4 Inhibitor I -0.057 | ibrutinib -0.016 | [8] -0.004 | ralimetinib 0.045 | [13] 0.078 | [10] 0.053 | pinometostat 0.052 | [14] 0.088
active: [11] -0.521

NA (UniProt J3KR12)
inactive: [2] -0.073 | [15] 0.254 | [4] 0.075 | IRAK-1-4 Inhibitor I -0.191 | ibrutinib -0.159 | ralimetinib 0.011 | [9] -0.1 | [10] 0.017 | pinometostat 0.053 | [14] 0.046

MOB3B (UniProt Q86TA1)
inactive: erlotinib -0.305 | [1] 0.302 | [12] -0.271 | [3] 0.24 | [15] -0.056 | [5] -0.092 | [6] -0.186 | [7] 0.059 | IRAK-1-4 Inhibitor I -0.26 | ibrutinib -0.001 | [8] -0.026 | [13] -0.169 | pinometostat -0.056 | [14] -0.116 | [11] 0.024

NA (UniProt B2RBV5)
inactive: [2] -0.068 | [15] -0.015 | ibrutinib 0.069 | [9] -0.037 | [14] -0.314

ORC3 (UniProt Q9UBD5)
inactive: [1] 0.097 | [3] -0.104 | [5] 0.105 | [8] -0.031

NFYB (UniProt P25208)
inactive: erlotinib 0.092 | [1] -0.102 | [12] -0.153 | [3] -0.047 | [15] 0.064 | [4] -0.036 | [5] -0.045 | [6] 0.01 | [7] -0.069 | IRAK-1-4 Inhibitor I 0.07 | ibrutinib -0.051 | [8] 0.019 | ralimetinib 0.016 | [13] 0.054 | [10] -0.007 | pinometostat -0.043 | [14] 0.026
active: [11] 0.411

OAF (UniProt Q86UD1)
Chain of UniProt Q86UD1 (Q86UD1 whole entry, looked up): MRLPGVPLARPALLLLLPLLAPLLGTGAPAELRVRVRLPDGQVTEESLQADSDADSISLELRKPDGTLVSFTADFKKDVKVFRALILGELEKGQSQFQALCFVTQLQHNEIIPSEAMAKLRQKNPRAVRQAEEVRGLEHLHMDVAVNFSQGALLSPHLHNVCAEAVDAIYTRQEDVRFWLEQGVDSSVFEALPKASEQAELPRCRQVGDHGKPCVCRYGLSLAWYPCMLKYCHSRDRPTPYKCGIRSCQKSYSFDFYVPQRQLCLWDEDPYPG
inactive: erlotinib -0.115 | [12] 0.05 | [4] -0.174 | ralimetinib -0.041 | [13] 0.009 | [10] -0.013

MLH1 (UniProt P40692)
Chain of UniProt P40692 (P40692 whole entry, looked up): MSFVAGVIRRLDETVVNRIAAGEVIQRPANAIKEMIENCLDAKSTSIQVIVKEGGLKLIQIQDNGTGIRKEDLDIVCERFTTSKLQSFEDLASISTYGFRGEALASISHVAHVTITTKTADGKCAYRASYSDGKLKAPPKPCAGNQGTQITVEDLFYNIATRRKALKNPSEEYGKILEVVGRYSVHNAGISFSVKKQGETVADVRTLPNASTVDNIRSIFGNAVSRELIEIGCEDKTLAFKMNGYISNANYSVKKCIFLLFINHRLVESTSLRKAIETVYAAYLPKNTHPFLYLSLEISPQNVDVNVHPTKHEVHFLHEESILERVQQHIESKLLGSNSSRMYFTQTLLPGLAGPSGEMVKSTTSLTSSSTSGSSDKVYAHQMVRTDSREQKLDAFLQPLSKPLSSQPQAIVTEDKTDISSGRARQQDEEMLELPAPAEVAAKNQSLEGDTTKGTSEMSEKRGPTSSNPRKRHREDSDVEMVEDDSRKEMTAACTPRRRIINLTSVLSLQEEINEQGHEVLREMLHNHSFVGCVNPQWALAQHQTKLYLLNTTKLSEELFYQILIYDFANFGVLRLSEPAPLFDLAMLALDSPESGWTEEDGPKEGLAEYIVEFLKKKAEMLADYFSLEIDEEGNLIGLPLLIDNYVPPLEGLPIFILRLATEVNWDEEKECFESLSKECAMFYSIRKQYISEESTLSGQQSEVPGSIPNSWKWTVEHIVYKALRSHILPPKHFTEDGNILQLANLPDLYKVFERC
inactive: [1] 0.027 | [2] 0.077 | [3] -0.038 | [15] 0.096 | [5] 0.053 | [6] -0.165 | [7] 0.039 | ibrutinib -0.018 | [8] -0.112 | [9] -0.347 | [11] 0.008

NCBP2AS2 (UniProt Q69YL0)
Chain of UniProt Q69YL0 (Q69YL0 whole entry, looked up): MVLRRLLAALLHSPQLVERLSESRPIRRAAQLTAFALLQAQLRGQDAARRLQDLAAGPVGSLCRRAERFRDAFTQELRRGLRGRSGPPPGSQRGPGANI
active: [13] -0.869
inactive: erlotinib 0.033 | [1] 0.104 | [12] 0.054 | [3] 0 | [15] 0.106 | [4] -0.029 | [5] 0.148 | [6] 0.048 | [7] 0.113 | ibrutinib 0.07 | [8] 0.21 | ralimetinib -0.01 | [10] 0.026 | [14] 0.089 | [11] -0.008

NIPSNAP3B (UniProt Q9BS92)
inactive: erlotinib -0.061 | [1] -0.014 | [12] -0.071 | [3] -0.159 | [15] 0.031 | [5] 0.007 | [6] 0.008 | [7] 0.051 | IRAK-1-4 Inhibitor I 0.048 | ibrutinib 0.082 | [8] 0.026 | [13] 0.045 | pinometostat 0.056 | [14] 0.07 | [11] 0.049

MYH16 (UniProt Q9H6N6)
active: [11] 0.805
inactive: erlotinib -0.044 | [1] 0.102 | [12] 0.049 | [3] -0.21 | [15] 0.284 | [5] 0.044 | [6] -0.089 | [7] -0.082 | IRAK-1-4 Inhibitor I -0.177 | ibrutinib -0.02 | [8] 0.045 | [13] 0.026 | pinometostat -0.019 | [14] -0.024
